Active and inactive are the calls of the source.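 How the source made its calls: active means primary screen active and over 50% activation in each of two duplicate runs; inactive means the rest.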

This assay deals with transient receptor potential cation channel C4 beta (TRPC4), mouse. The assay is described as follows: TRPC4 cation channel opening, second retest – cell-based, second round, Fluo4, HEK293 TRPC4beta/mu-opioid, 1 µM, confirmation (AID 2461).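 On activation: 0% = wells without test compound as baseline of integrated fluorescence ratio.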 The conditions noted are these: Fluo4 calcium fluorescence, at 1 µM; hits give high values.
For the molecule `Cc1cc(-c2ccc(C)c(S(=O)(=O)NCCCN(Cc3ccccc3)C(C)C)c2)on1`, the result was inactive.
With `CCc1nc(NCCc2ccccn2)c2nnn(Cc3ccccc3F)c2n1`, the outcome was inactive.
For the molecule `Cc1sc2ncnc(NCC(C)(C)N3CCOCC3)c2c1C`, the activation is 109% (active).
`Cc1ccc(N2CCN(c3ccc(NCc4nc5ccccc5n4C)cc3)CC2)cc1`: the result was inactive.
The same measure, in the same setting: to `COc1ccc(C(CNC(=O)CN2C(=O)NC3(CCCC3)C2=O)N(C)C)cc1` (stereo not given) belongs “inactive”.
Consider `Cc1cccc(NC(=S)NCC(c2cccnc2)N(C)C)c1C` (stereo not given), for which the activation is 106% (active).
As for `Cc1ccccc1OCC(=O)NNC(=S)NC(=O)c1ccco1`, the outcome was inactive.
The same measure, in the same setting: the result for `Cc1ccc(Sc2cc(C(=O)NCCN(C)C)c3ccccc3n2)cc1` reads “inactive”; that for `O=C(O)c1ccc(-c2ccc(/C=c3/sc4nc5ccccc5n4c3=O)o2)cc1Cl`, “inactive”.
On the same count and under the same terms, to `Cc1ccccc1C(=O)NNC(=S)NC(=O)c1ccccc1` belongs “inactive”; to `CN(C)C(CNC(=O)c1ccc2ccccc2n1)c1ccccc1` (stereo not given), “inactive”; to `Cc1cc(NC(=O)CN2CCc3ccccc3C2)nc2c1c(=O)oc1ccccc12`, “inactive”.
The same measure, in the same setting: to `Cn1c(CN2CCN(c3cccc(Cl)c3)CC2)nc2ccccc21` belongs “inactive”.
With `CN(C)C(CNC(=O)c1cnc(Cl)c(Cl)c1)c1ccccc1` (stereo not given), the activation was 151% (active).
For the molecule `Cc1ccc(Cl)cc1NC(=O)CNCC(c1ccccc1)N(C)C` (stereo not given), the outcome was inactive.
Same read-out and setting: the result for `CN(C)CCCN(C(=O)c1ccc(S(=O)(=O)N2CCOCC2)cc1)c1nc2ccc(F)cc2s1` reads “inactive”; that for `CN(C)CCN(C(=O)c1cccc2ccccc12)c1nc2cc3c(cc2s1)OCO3`, “inactive”.
On to `Cc1ccc2c(C)c(C(=O)N(Cc3cccs3)C3CCS(=O)(=O)C3)oc2c1` (stereo not given), for which the result was inactive.
Take `CCN1CCN(c2c(Cl)cccc2NC(=O)c2ccc3nsnc3c2)CC1`: the result was inactive.
In the case of `O=C(C1CCCN(Cc2ccncc2)C1)N1CCc2ccccc2C1` (stereo not given), the activation is 149% (active).
In the case of `CCN(c1ccccc1)S(=O)(=O)c1ccc(C(=O)N(CCCN(C)C)c2nc3cc4c(cc3s2)OCO4)cc1`, the outcome was inactive.
With `CC1CCCN(CCCNC(=O)c2ccc3c(c2)N(Cc2ccccc2F)C(=O)c2ccccc2S3(=O)=O)C1` (stereo not given), the activation was 68% (active).
With `O=C(Nc1nnc(-c2ccccc2Cl)o1)c1nc2ccccc2s1`, the result was inactive.
On the same count and under the same terms, to `COc1ccc(C(=O)NC(=S)NNC(=O)CCc2ccccc2)cc1` belongs “inactive”.
As for `Cc1cc(-c2nn(-c3ccccc3F)cc2CNCCc2cnc[nH]2)c(C)s1`, the activation was 87% (active).
For the molecule `Cc1ccc(C(=O)NC(=S)NNC(=O)c2ccccc2)cc1`, the outcome was inactive.
Still for that read-out and setting: to `Cc1csc2c(N3CCN(C(=O)NC(C)(C)C)CC3)ncnc12` belongs “inactive”; to `COC(=O)[C@@]1(Cc2ccc(F)cc2)[C@H]2c3cc(C(=O)N(C)C)n(CCc4ccccn4)c3C[C@H]2CN1C(=O)c1ccccc1`, “inactive”.
For the molecule `CN(CCc1ccccn1)C(=O)CC1C(=O)NCCN1Cc1ccccc1C(F)(F)F` (stereo not given), the result was inactive.
Consider `COc1cc(/C=C/C(=O)c2ccc3c(c2)OCO3)cc(Cl)c1O`, for which the outcome was inactive.
On the same count and under the same terms, the result for `CCn1c(N2CCN(C(=O)Nc3ccc(F)cc3)CC2)nc2ccccc21` reads “inactive”.
The same measure, in the same setting: the result for `O=S(=O)(c1ccccc1)c1nnn2c1nc(NC1CCN(Cc3ccccc3)CC1)c1cc(Cl)ccc12` reads “inactive”.
On the same count and under the same terms, to `CCOC(=O)c1oc2ccc(OC)cc2c1NC(=O)CN1CCN(C)CC1` belongs “inactive”.
In the case of `C=CCn1c(CCNC(=O)C(C)(C)C)nc2ccccc21`, the result was inactive.
Still for that read-out and setting: the result for `CCOC(=O)C1(CCOc2ccccc2)CCN(Cc2ccc3c(c2)OCCO3)CC1` reads “inactive”; that for `Cc1cc(C)n(-c2nc(SCCN(C)C)c3c4c(sc3n2)CCCC4)n1`, “inactive”.
Consider `COc1cc(OC)cc(C(=O)NC2CCCN(Cc3ccc(Cl)cc3)C2)c1` (stereo not given), for which the outcome was inactive.
In the case of `CN(C)C(CNC(=O)CCc1c[nH]c2ccccc12)c1ccccc1` (stereo not given), the activation is 83% (active).
On the same count and under the same terms, to `CCCCN(CC)CCCNC(=O)Cn1nc(Cc2ccncc2)c2ccccc2c1=O` belongs 120% (active).
Turning to `COC(=O)C1=C(C)N(Cc2ccccc2)C(=NCCc2ccccn2)N[C@H]1c1cccc(F)c1`, the outcome was inactive.
